# Compound activity: PubChem BioAssay, National Center for Advancing Translational Sciences (NCATS)
# HCMV inh = qHTS Assay for inhibitors of the human cytomegalovirus (HCMV) | activity change, negative = inhibition, % at 57.5 µM | AID 1259415, 2018 | HFF cells, HCMV-luciferase reporter, 72 h; active compounds read low | hit rate 4.5% among 410,000; in the data active = activity change below about -60%; inconclusive = no clear call, values can overlap the other calls; inactive = above about -39%
#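 Cell-based, HFFs, 1000 cells/well, 16 h 37C; cpds in DMSO + HCMV-luc, MOI 1 PFU/cell; 72 h 37C; OneGlo luminescence after 5 min RT; norm. to buffer vs Salinomycin 10uM.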
# Sm TGR inh = qHTS Assay for the Inhibitors of Schistosoma Mansoni Peroxiredoxins | AID 485364, 2010 | Schistosoma mansoni thioredoxin glutathione reductase (TGR), Q962Y6 | Potency, µM (titrated, usually from 114 µM), inactives show at the highest dose activity change, negative = inhibition, hits mostly inhibitors | purified TGR, DTNB reduction, TNB absorbance 405 nm | hit rate 3% among 360,000; also: potency is read from the fitted curve at half-maximal effect; nearly all actives have a fitted effect of over 60% in size
#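 TGR 20 nM + NADPH 100 uM (dispensed conc.), cpd preinc 15 min RT; start with NADPH (500 uM addition) then DTNB (15 mM addition). Kinetic TNB absorbance, 405 nm filter. Four-parameter Hill fit across titration.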
# Pf growth 96h = Primary qHTS for delayed death inhibitors of the malarial parasite plastid, 96 hour incubation | P. falciparum luciferase reporter growth, 96 h | Potency, µM (series often up to 28.7 µM), inactives show top-dose activity change, negative = inhibition, most hits filed as inhibitors | hit rate 6.9% among 320,000; also: potency is read from the fitted curve at half-maximal effect
#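 Plates of compound plus infected erythrocytes (2% hematocrit, 0.05% parasitemia final) incubate 96 hours, 37 C, 5% CO2. Detection reagent added; reduced luminescence from the parasites' luciferase reporter flags inhibition.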
# Pf growth 48h = Primary qHTS for delayed death inhibitors of the malarial parasite plastid, 48 hour incubation; P. falciparum luciferase growth in erythrocytes, 48 h; Potency, µM (highest dose often 28.7 µM), for inactives: top-dose activity change, negative = inhibition, hits mostly inhibitors; hit rate 5.9% among 310,000; AID 504832, 2011; also: potency is read from the fitted curve at half-maximal effect
#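 A one-generation exposure of luciferase-tagged malaria parasites in RPMI 1640/Albumax erythrocyte culture, 37 C and 5% CO2. Inhibition is inferred from decreased luminescence after adding detection reagent.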
# FBPA Giardia inh = qHTS Assay for Inhibitors of Fructose-1,6-bisphosphate Aldolase from Giardia Lamblia. A8B2U2. purified Giardia FBPA. Potency, µM (doses to about 59.6 µM), for inactives: at the top dose activity, negative = inhibition, usual class: inhibitors. hit rate 0.71% among 290,000; also: potency is read from the fitted curve at half-maximal effect; nearly all actives have a fitted effect of over 55% in size
# Target sequence (A8B2U2 whole entry, looked up): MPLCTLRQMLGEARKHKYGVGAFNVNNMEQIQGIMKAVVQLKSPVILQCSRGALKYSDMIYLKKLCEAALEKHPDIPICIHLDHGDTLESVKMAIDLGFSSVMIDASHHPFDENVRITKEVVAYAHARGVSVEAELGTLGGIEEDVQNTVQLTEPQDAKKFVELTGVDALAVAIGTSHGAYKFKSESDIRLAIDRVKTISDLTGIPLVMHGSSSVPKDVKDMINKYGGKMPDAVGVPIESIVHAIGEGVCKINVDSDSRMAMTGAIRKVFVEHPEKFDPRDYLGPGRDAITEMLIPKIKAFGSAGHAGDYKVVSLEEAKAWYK
#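 40 nM FBPA preincubated 10 min at RT with compound (up to 57.5 uM final), then substrate plus GAPDH/TPI/NAD/arsenate coupling and diaphorase/resazurin added. Fluorescence read after 20 min at RT, 525/598 nm.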
# * hit, by the source's call; ? = inconclusive; · = not tested or not shown; [ ] = remark or other dose. A selection: hits, their analogues and other compounds. The true share with any hit is near 14%. Unless noted, calls follow the shape of the dose curve; as a rule, active = well fitted curve in the direction sought with a large enough effect; inconclusive = small, poorly fitted or top-dose-only effect, or another doubt; inactive = no such curve, though single readings can be large; an effect the other way counts as inactive or inconclusive. % is scaled to controls: 0 for no effect and ±100 for the full control effect.
SMILES,HCMV inh,Sm TGR inh,Pf growth 96h,Pf growth 48h,FBPA Giardia inh
CCOC(=O)c1cc(NC(=O)Cc2ccc(S(=O)(=O)N3CCOCC3)s2)cc(C(=O)OCC)c1,-23,-3%,5.2µM*,10µM*,·
COc1ccc(N(C)S(=O)(=O)c2cccc(C(=O)NC3CCC(C)CC3)c2)cc1 (centres undefined),-62*,13%,?,0%,-11%
Cc1ccc(OCCn2c(=S)[nH]c3ccccc32)c(C(C)C)c1,?,-23%,46%,12µM*,24%
COc1ccc(N(Cc2cccs2)C(=O)COc2cccc(C)c2C)cc1,?,-1%,·,·,·
CCOC(=O)CCCCC(=O)c1[nH]c(=O)[nH]c1Cn1cnc2ccccc21,47,16µM*,·,-7%,1%
Cc1cc(C)n(-c2ccc(NC(=O)C3CCN(Cc4cnc(C)s4)CC3)cc2)n1,-60*,0%,-23%,?,-2%
C=CCNc1nc(C(=O)OC(C)C(=O)c2ccc(C)cc2)cs1 (centres undefined),-19,·,·,·,·
N#Cc1cc(C(=O)c2cc(Cl)ccc2O)cn(-c2ccccc2)c1=O,-1,-6%,1.9µM*,9.3µM*,1%
O=c1c2ccccc2nc(/C=C/c2ccc3c(c2)OCO3)n1-c1ccccc1,-11,12%,10µM*,?,-4%
O=C(Nc1cccc2ccccc12)c1csc([C@@H]2O[C@H](CO)[C@@H](O)[C@H]2O)n1,-8,·,·,·,·
CCCn1c(C)nc2c(N3CCC(N4CCN(C)CC4)CC3)nc(C)nc21,·,·,·,·,3%
C#CCCCO/N=C1/C[C@@H](O)[C@@H](O)[C@@H]2[C@@H]3C(=O)N(C[C@@H]4CCCO4)C(=O)[C@H]3CC[C@@H]12,·,·,·,·,0%[12.9 µM]
COC(=O)NC1CCC(NC(=O)OC)CC1 (centres undefined),-14,2%,7%,8%,2%
Cc1cc(C)cc(C(=O)NCC(=O)OCC(=O)N2c3ccccc3NC(=O)C2(C)C)c1,4,4%,2%,19%,0%
O=C(NCCN1CCCC1=O)C1CCC(=O)N(CCc2cccc(F)c2)C1 (centres undefined),-34,-1%,13µM*,24%,3%
CN1CCN(CCCNC(=O)Cn2c(-c3cccs3)cc3cc(Cl)ccc32)CC1,-69*,-17%,·,·,·
Cc1cccc2cc(CN(CC3CCCO3)C(=O)c3ccco3)c(=O)[nH]c12 (centres undefined),-9,35µM*,?,-3%,4%
COc1ccc(Cn2c(SCC(=O)NCc3ccc(Cl)cc3)nc3ccsc3c2=O)cc1,16,0%,·,·,·
c1ccc2c(c1)Sc1ccccc1N2CC1CN2CCC1CC2 (centres undefined),-60*,-2%,13µM*,12µM*,1%
CC(=O)C1C(=O)c2c(cccc2[N+](=O)[O-])C1=Nc1ccccc1C (centres undefined),?,0%,0.0037µM*,·,0%
COc1ccc(NC(=O)CC2C(=O)N(c3cccc(OC)c3)C(=O)N2CCC(C)C)cc1 (centres undefined),-9,-15%,12µM*,·,-9%
OC(CNC1CCCCC1)CON=C1CCSc2c(Cl)cccc21 (centres undefined),10,·,·,·,·
O=C1c2ccccc2C(Nc2ccc(S(=O)(=O)N3CCOCC3)cc2)N1c1ccccn1 (centres undefined),9,-2%,7.4µM*,·,-18%
CCC[C@H]1CN(c2ccc(OC)cc2)C(=O)[C@@H]1CC(=O)NC,4,·,·,·,·
c1ccc(Cn2c3ccccc3c3nnc(SCCN4CCCCC4)nc32)cc1,-60*,-2%,?,9.3µM*,5%
SMILES,HCMV inh,Sm TGR inh,Pf growth 96h,Pf growth 48h,FBPA Giardia inh
CC1Cc2cc(-c3csc(NC(=O)Cc4ccccc4)n3)ccc2N1S(C)(=O)=O (centres undefined),-98*,-5%,?,·,-9%
Cc1ccc(S(=O)(=O)N2CC3C(=O)CC(c4ccccc4)N(S(=O)(=O)c4ccc(C)cc4)C3CC2c2cccc(Cl)c2)cc1 (centres undefined),-15,·,·,·,·
Cc1ccc2occ(/C=N/NC(=O)c3ccc(Cl)cc3)c(=O)c2c1,-65*,-8%,0%,3%,11%
O=C1CC(C(=O)Nc2ccc(F)cc2)n2cnnc2N1 (centres undefined),-71*,-12%,-26%,-34%[5.75 µM],1%
O=C(Cn1nc(C(F)(F)F)c2c1CCC2)Nc1ccc(Cl)cc1,-33,-2%,·,·,·
COC(=O)c1sc2nc(SCc3cccc(Cl)c3)n(N)c(=O)c2c1C,-24,-1%,9.3µM*,0%,0%
CCC(CC)C(=O)Oc1c(C(=O)N(C)C)cccc1-c1ccccc1,9,·,·,·,·
COc1cccc(NC(=O)n2ncc3c(C)cccc32)c1,58,6%,145%,·,-4%
O=C(CCCCCNC(=O)N1CCn2c1nc1ccccc12)NCCc1ccccc1,?,0%,7.4µM*,?,6%
CC(C)C(NC(=O)C(c1ccccc1)c1ccccc1)c1nc2ccccc2[nH]1 (centres undefined),21,6%,·,9.3µM*,4%
CCCC[C@@H]1C=C(C(=O)O)[C@H](c2ccc(Br)cc2)N1S(=O)(=O)c1ccc(C)cc1,8,·,·,·,·
CNC(=O)CSc1nnc(-c2ccco2)n1-c1cc(C)ccc1C,56,-5%,12µM*,-14%,7%
O=C(CCc1nc2ccccc2c(=O)[nH]1)NNC(=O)COc1ccc(Br)cc1,·,1%,-24%,33%,·
Clc1ccc(C2=NCCN2)cc1,-18,·,1%,-29%,0%
Cc1ccn2cc(-c3ccc(NS(=O)(=O)c4ccccc4)cc3)nc2c1,57,5%,-14%,13µM*,-17%
